The record followed here is PubChem BioAssay (NCATS).

Inconclusive results are not listed. Unmarked numbers belong to inactive results. Calls of active or inactive are those of the source. The call rests on the fitted dose curve; in most records, active means well fitted cell-killing curve with a large enough effect; inconclusive means small, poorly fitted or top-dose-only effect; inactive means flat fitted curve, though single readings scatter.
Potency means the concentration at half of the fitted maximal effect.

This assay can be described thus: Cell Viability - LYMP2-022 (AID 987). Further: nearly all actives have a fitted effect of over 55% in size.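 On viability change, negative = cytotoxic: 0% = DMSO alone and full effect = tetraoctylammonium bromide at 92 µM.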 The following applies: LYMP2-022 lymphoblastoid cell viability; series mostly up to 92.2 µM; viability change, negative = cytotoxic: at the top concentration. From the text: NIH Chemical Genomics Center [NCGC]
NIH Molecular Libraries Screening Centers Network [MLSCN]
National Institutes of Environmental Health Sciences [NIEHS]
National Toxicology Program [NTP]
We have developed a 1536-well cell-based assay for quantitative high throughput screening (qHTS) against a number of cell lines to determine in vitro cytotoxicity of small molecules. This particular assay uses a human lymphoblastoid cell line (LYMP2-022) purchased from Coriell Institute for Medical Research.
NCGC Assay Protocol Summary:
The CellTiter-Glo luminescent cell viability assay (Promega) is a homogeneous method to measure the number of viable cells in culture. The end point readout of this assay is based on quantitation of intracellular ATP, an indicator of metabolic activity, using the luciferase reaction. Luciferase catalyzes the oxidation of beetle Luciferin to oxyluciferin and light in the presence of ATP. The luminescent signal is proportional to amount of ATP present.
Using the CellTiter-Glo luminescent cell viability assay, the amount of cellular ATP was measured in the lymphoblastoid cell line with complete culture medium following compound treatment for 24 hours. The assay was performed in opaque white Kalypsys 1536-well plates. In the screen, tetraoctylammonium bromide was used as positive control. Library compounds were measured for their ability to cause acute toxicity in the cell line, as reflected by a decrease in intracellular ATP levels, in a concentration-dependent manner. […] AC50 values were determined from concentration-response data modeled with the standard Hill equation.
qHTS protocol for CellTiter Glo lymphoblastoid cellular assay
[Step] [Parameter] [Value] [Description]
1. Reagent; 5 uL; 2500 lymphoblastoid cells/well
2. Time; 5 hr; 37 C incubation
4. Controls; 23 nL; Tetraoctylammonium bromide 6.4pM to 92 uM
5. Time; 24 hr; 37 C incubation
6. Reagent; 5 uL; CellTiter Glo reagent
7. Time; 30 min; Room Temperature
8. Detection; Luminescence; Viewlux plate reader
Keywords: cell viability, cytotoxicity, lymphoblastoid cell line, luminescence, NTPHTS, NTPHTS_NCGC, NIEHS, DSSTox, MLSMR, MLSCN, NIH Roadmap, qHTS, NCGC
As for `Oc1cccc(Cl)c1`, the “viability change, negative = cytotoxic” value is -3.82%. Consider `BrCC(Br)(Br)Br`, for which the Potency is 7.94 µM (active). `CCN(N=O)C(N)=O`: the “viability change, negative = cytotoxic” value was -14.9%.

As for `CC(Cl)CCl` (stereo not given), the “viability change, negative = cytotoxic” value is -4.44%. The same measure, in the same setting: the value for `Oc1ccc(Cl)c(Cl)c1` was -5.77%. In the case of `ClCc1ccccc1`, the “viability change, negative = cytotoxic” value is -8.28%. Take `N#CCBr`: the “viability change, negative = cytotoxic” value is -21.1%.

For the compound `O=C(O)C(Cl)(Cl)Br`, the “viability change, negative = cytotoxic” value is -7.96%.

As to `COc1ccccc1N`, the “viability change, negative = cytotoxic” value was -10.4%. Turning to `CC(C)(Cl)Cl`, the “viability change, negative = cytotoxic” value was 0.637%. For `Clc1ccc(Cl)c(Cl)c1`, the “viability change, negative = cytotoxic” value was 1.66%. The same measure, in the same setting: the value for `CCC/C=N/O` was -3.08%; that for `CC(=O)NNc1ccccc1` was -1.55%; that for `CCCCOC(=O)c1ccccc1N` was 1.26%. Same read-out and setting: the value for `ClCC(Cl)Cl` was -0.916%; that for `Clc1ccc(C(c2ccccc2Cl)C(Cl)(Cl)Cl)cc1` (stereo not given) was -16.3%. Turning to `Clc1cc(Cl)c(Cl)c(Cl)c1`, the “viability change, negative = cytotoxic” value is -5.38%. On the same count and under the same terms, the value for `CC(C#N)CCC#N` (stereo not given) was -11.4%; that for `O=[N+]([O-])c1cc(Cl)c(Cl)cc1Cl` was -0.268%; that for `O=[N+]([O-])CCO` was -10%. Consider `S=C1NCCN1`, for which the “viability change, negative = cytotoxic” value is -9.56%.

Take `c1ccc(C2CO2)cc1` (stereo not given): the “viability change, negative = cytotoxic” value is -5.25%. On the same count and under the same terms, the same measure for `BrC(Br)Br`: 4.09%; for `ClCCOCOCCCl`: -6.06%. Take `CC1CC(=O)O1` (stereo not given): the “viability change, negative = cytotoxic” value is -1.52%. Still for that read-out and setting: the value for `CC(C)(C)c1ccccc1O` was -1.97%. Regarding `CCOC(=O)CBr`, the “viability change, negative = cytotoxic” value is -20%. Still for that read-out and setting: the value for `CCCCCc1cc(O)cc(O)c1` was -9.29%; that for `O=[N+]([O-])c1cccc2c([N+](=O)[O-])cccc12` was 0.314%.

With `CCCCC(CC)COC(=O)c1ccc(C(=O)OCC(CC)CCCC)c(C(=O)OCC(CC)CCCC)c1` (stereo not given), the “viability change, negative = cytotoxic” value was -32.4%.

Turning to `CN(C)c1ccccc1`, the “viability change, negative = cytotoxic” value is 0.775%.

Turning to `COc1cc(-c2ccc(N)c(OC)c2)ccc1N`, the “viability change, negative = cytotoxic” value was -9.24%.

Take `CN(C)c1ccc(N(C)C)cc1`: the Potency is 39.8 µM (active). Regarding `ClCCCCl`, the “viability change, negative = cytotoxic” value was -13.3%. Same read-out and setting: the same measure for `[N-]=[N+]=[N-]`: -1.5%; for `ClC(Br)Br`: -8.28%.

As to `Cc1ccc(N)c(C)c1`, the “viability change, negative = cytotoxic” value was -13.7%. Still for that read-out and setting: the value for `CCCCCCCCCCCOC(=O)c1ccccc1C(=O)OCCCCCCCCCCC` was -13.1%.

For `CN(C)c1ccc(N)cc1`, the Potency is 50.1 µM (active).

With `CC(C)(C)OOC(=O)c1ccccc1`, the “viability change, negative = cytotoxic” value was -8.69%.
